The source of these data is PubChem BioAssay (NCATS).

Structures are written as SMILES. Results filed as inconclusive are left out. Activity calls are given as the source filed them. Unless noted, calls follow the shape of the dose curve; as a rule, active = well fitted curve in the direction sought with a large enough effect; inconclusive = small, poorly fitted or top-dose-only effect, or another doubt; inactive = no such curve, though single readings can be large; an effect the other way counts as inactive or inconclusive.

Assay [1] is described as follows: Confirmation and Secondary Assay for Modulators of Hemoglobin Beta Chain Splicing at IVS2 654 locus (AID 910).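 Also: HeLa cells stably carrying EGFP split by mutant beta-globin IVS2-654 intron; per-well total GFP intensity by laser scanning cytometry after 2-day treatment.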 In outline: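 Readout: per-well total peak green fluorescence (488 nm ex, 500–520 nm em) from objects 5–250 µm, reflecting correct splicing of an EGFP-654 reporter. Compounds were applied for 2 days at 37 °C to overnight-plated HeLa EGFP-654 cells; controls were DMSO and 500 nM IVS2-654 PNA.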

For assay [2], the target named is ATP-dependent 6-phosphofructokinase (Trypanosoma brucei brucei) (UniProt O15648). Briefly: qHTS Assay to Find Inhibitors of T. brucei phosphofructokinase: hit validation (AID 492961).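 Also: luminescence reports ADP formed as PFK phosphorylates fructose-6-phosphate with ATP.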 In outline:
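ADP-Glo luminescence read-out of ADP formed by 1.25 nM PFK from 0.1 mM ATP and 0.5 mM F6P (TEA pH 8.0, 45 min, RT). Compounds titrated; activity normalized to no-enzyme and full-enzyme controls.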
(Quantitative high-throughput screening tests each substance at several concentrations.)

The subject of a further assay is ATS189. Briefly: qHTS profiling for inhibitors of Plasmodium falciparum proliferation (AID 504749). Also: nearly all actives have a fitted effect of over 60% in size. Also: potency is read from the fitted curve at half-maximal effect. As to conditions: P. falciparum in erythrocytes, SYBR Green DNA, 72 h; series mostly up to 12.8 µM. In a few lines: (§1)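 SYBR Green fluorescence of parasite DNA, read after lysis and overnight dark incubation, measured growth over 72 h in erythrocyte culture at 0.3% parasitemia and 2.5% hematocrit. Data normalised to DMSO and 0.29 uM artemisinin, with plate-drift correction.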

The test system of another assay is ATS95. Described as above. As to conditions: P. falciparum in erythrocytes, SYBR Green DNA, 72 h; series mostly up to 12.8 µM. In a few lines:
as §1

The test system of the next assay is CP203. Described as above. As to conditions: P. falciparum in erythrocytes, SYBR Green DNA, 72 h; series mostly up to 12.8 µM. In outline:
as §1

The next assay relates to CP247. The description is as above. As to conditions: P. falciparum in erythrocytes, SYBR Green DNA, 72 h; series mostly up to 12.8 µM. In a few lines: as §1
A further assay relates to CP250. The description is as above. As to conditions: P. falciparum in erythrocytes, SYBR Green DNA, 72 h; series mostly up to 12.8 µM. In a few lines:
as §1

In another assay the test system is CP260. The description is as above. As to conditions: P. falciparum in erythrocytes, SYBR Green DNA, 72 h; series mostly up to 12.8 µM. In outline: as §1
For the next assay, the system named is CP266. Described as above. As to conditions: P. falciparum in erythrocytes, SYBR Green DNA, 72 h; series mostly up to 12.8 µM. In a few lines:
as §1

Another assay relates to CP297. Described as above. As to conditions: P. falciparum in erythrocytes, SYBR Green DNA, 72 h; series mostly up to 12.8 µM. In outline: as §1
For a further assay, the system named is CP335. The description is as above. As to conditions: P. falciparum in erythrocytes, SYBR Green DNA, 72 h; series mostly up to 12.8 µM. In a few lines:
as §1

A further assay concerns DIV17. The description is as above. As to conditions: P. falciparum in erythrocytes, SYBR Green DNA, 72 h; series mostly up to 12.8 µM. In outline:
as §1

A further assay deals with Dd2. The assay is described as above. As to conditions: P. falciparum in erythrocytes, SYBR Green DNA, 72 h; series mostly up to 12.8 µM. In outline: as §1
The next assay has as its system HB3. The assay is described as above. As to conditions: P. falciparum in erythrocytes, SYBR Green DNA, 72 h; series mostly up to 12.8 µM. In outline: as §1
In the next assay the test system is ICS. Described as above. As to conditions: P. falciparum in erythrocytes, SYBR Green DNA, 72 h; series mostly up to 12.8 µM. In outline: as §1
For the next assay, the system named is P93_24. Described as above. As to conditions: P. falciparum in erythrocytes, SYBR Green DNA, 72 h; series mostly up to 12.8 µM. In a few lines:
as §1

In the next assay the test system is P94_40. Described as above. As to conditions: P. falciparum in erythrocytes, SYBR Green DNA, 72 h; series mostly up to 12.8 µM. In outline: as §1
Another assay has as its system TAB113. The assay is described as above. As to conditions: P. falciparum in erythrocytes, SYBR Green DNA, 72 h; series mostly up to 12.8 µM. In a few lines:
as §1

The subject of the next assay is TAB165. Described as above. As to conditions: P. falciparum in erythrocytes, SYBR Green DNA, 72 h; series mostly up to 12.8 µM. In a few lines:
as §1

Assay [3] in a line: S16 Schwann cell PMP22 intronic element beta-lactamase assay (AID 624044; calls by dose curve; also: nearly all actives have a fitted effect of over 15% in size). In outline: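 Beta-lactamase reporter under a PMP22 intronic regulatory element in stable S16 rat Schwann cells; 24 h compound exposure. 460 nm blue signal normalized between DMSO (0%) and potassium clavulanate, with 535 nm FRET tracking viability; curves classed by r2 and response.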

Chain of ATP-dependent 6-phosphofructokinase (Trypanosoma brucei brucei) (O15648 whole entry, looked up): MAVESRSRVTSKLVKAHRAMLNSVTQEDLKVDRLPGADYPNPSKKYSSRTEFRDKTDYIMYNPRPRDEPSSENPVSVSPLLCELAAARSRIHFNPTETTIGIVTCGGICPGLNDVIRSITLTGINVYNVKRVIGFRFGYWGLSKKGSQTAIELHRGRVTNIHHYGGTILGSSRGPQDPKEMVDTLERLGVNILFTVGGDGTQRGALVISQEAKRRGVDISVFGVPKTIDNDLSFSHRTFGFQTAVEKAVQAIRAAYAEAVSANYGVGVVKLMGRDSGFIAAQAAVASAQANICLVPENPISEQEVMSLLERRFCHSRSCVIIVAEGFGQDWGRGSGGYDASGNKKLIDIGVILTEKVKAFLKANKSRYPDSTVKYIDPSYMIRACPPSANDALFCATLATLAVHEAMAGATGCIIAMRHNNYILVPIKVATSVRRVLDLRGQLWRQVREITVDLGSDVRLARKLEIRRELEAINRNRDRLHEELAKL

With `COc1cc(C2c3cc4c(cc3C(O[C@@H]3OC5COC(c6cccs6)OC5C(O)C3O)C3COC(=O)C23)OCO4)cc(OC)c1O` (some centres not stated), the Potency result in [1] was “inactive”. The compound was called inactive in assay [2]. The Potency was 2.24 µM (active) in the assay on ATS189; 2.51 µM (active) in the assay with ATS95; 3.79 µM (active) with CP203; 2.24 µM (active) with CP247; 2 µM (active) with CP250; 1.12 µM (active) in the assay on CP260. Moreover, the Potency was 4.78 µM (active) in the assay on CP266; 4.78 µM (active) with CP297; 1.69 µM (active) with CP335; 4.26 µM (active) in the assay on DIV17; 1.41 µM (active) in the assay with Dd2; 3.16 µM (active) in the assay with HB3. Moreover, the Potency with ICS was 1.26 µM (active); with P93_24, 1.58 µM (active); in the assay with P94_40, 1.26 µM (active); with TAB113 it was 2.24 µM (active); in the assay with TAB165, 1.41 µM (active).

Regarding `COc1ccc2cc1Oc1ccc(cc1)CC1c3c(cc4c(c3Oc3cc5c(cc3OC)CCN(C)C5C2)OCO4)CCN1C` (configuration not stated), the Potency entry in [1] and in assay [3] was “inactive” throughout. For the same compound, the outcome in [2] was inactive. The Potency is 4.47 µM (active) in the assay on ATS189; 4.47 µM (active) in the assay on ATS95; 12 µM (active) with CP203; 5.62 µM (active) with CP247; 4.47 µM (active) with CP260; 10.7 µM (active) with CP297. Moreover, the Potency was 6.01 µM (active) in the assay with CP335; 7.57 µM (active) in the assay with DIV17; 2.24 µM (active) in the assay on Dd2; 7.08 µM (active) with HB3; 2.82 µM (active) in the assay with ICS; 6.31 µM (active) in the assay with P93_24. The values for the Potency in the assay with P94_40, with TAB113 and with TAB165 were 8.91 µM (active), 7.08 µM (active) and 3.98 µM (active), respectively.

Take `C=Cc1c(C)c2cc3nc(cc4[nH]c(cc5nc(cc1[nH]2)C(C)=C5CCC(=O)O)c(CCC(=O)OC)c4C)[C@@]1(C)C3=CC=C(C(=O)OC)[C@H]1C(=O)OC` (tested in a mixture with another compound): the result in assay [2] was inactive. In addition, the Potency entry (in [3]; in the assay on CP266; in the assay on CP297) was “inactive” each time. Further, the Potency is 7.08 µM (active) in the assay with ATS189; 7.94 µM (active) in the assay on ATS95; 10 µM (active) in the assay with CP247; 10 µM (active) with CP250; 2.51 µM (active) in the assay with CP260; 3.79 µM (active) in the assay on CP335. For the same compound, the Potency in the assay with DIV17 was 7.57 µM (active); with Dd2, 2.24 µM (active); with HB3, 4.47 µM (active); with ICS, 0.501 µM (active); with P93_24 it was 8.91 µM (active); in the assay on P94_40 it was 3.55 µM (active). Further, the figures for the Potency in the assay with TAB113 and in the assay on TAB165 were 1.78 µM (active) and 6.31 µM (active), respectively.

On to `COC1C=CO[C@@]2(C)Oc3c(C)c(O)c4c(O)c(c5c(nc6cc(C)ccn65)c4c3C2=O)NC(=O)/C(C)=C\C=CC(C)C(O)[C@@H](C)C(O)C(C)[C@@H](OC(C)=O)C1C` (some centres not stated), for which the Potency entry in assay [1] and in assay [3] was “inactive” each time. The call in assay [2] was inactive. The Potency in the assay with ATS189 was 12.6 µM (active); in the assay on ATS95 it was 10 µM (active); in the assay on CP247, 8.91 µM (active); in the assay with CP260, 11.2 µM (active); in the assay on CP297 it was 4.26 µM (active); in the assay on CP335, 13.5 µM (active). For the same compound, the Potency with DIV17 was 0.536 µM (active); with Dd2, 12.6 µM (active); in the assay with HB3 it was 11.2 µM (active); in the assay on ICS it was 5.01 µM (active); in the assay with P93_24 it was 3.98 µM (active); with P94_40, 5.01 µM (active). The Potency is 12.6 µM (active) with TAB113 and 2.24 µM (active) in the assay with TAB165.

Regarding `CC1(C)OC2CO[C@]3(COS(N)(=O)=O)OC(C)(C)OC3C2O1` (some centres not stated), the Potency result (in [1]; in assay [3]; with ATS189; in the assay with ATS95; with CP203; with CP247) was “inactive” in each case. Further, the Potency result in the assay on CP250, in the assay with CP260, with CP266, in the assay with CP297, with CP335 and with DIV17 was “inactive” in each case. Also, the Potency result in the assay on Dd2, with HB3, in the assay on ICS, with P93_24, in the assay on P94_40 and in the assay on TAB113 was “inactive” each time. In the assay with TAB165, the Potency result is “inactive”. In assay [2], the call was inactive.
